Bioassay records: PubChem, National Center for Advancing Translational Sciences (NCATS)
A selection: hits, their analogues and other compounds. The true share with any hit is near 4.7%.
D1 ag = Allosteric Agonists of the Human D1 Dopamine Receptor: qHTS. AID 504660, 2011. 1% of 360,000 active. activation, % at 2 µM. HEK293 T-REx D1 cells, calcium flux, agonist mode. D(1A) dopamine receptor (Homo sapiens), P21728; also: 0% is about no effect
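Inducible HEK293 T-REx D1 cells, force-coupled to calcium signalling, were plated at 4000 cells/well with tetracycline and held overnight at 30 C. After no-wash calcium dye loading, compound-evoked calcium rise over 180 s flagged agonists.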
D1 PAM = Potentiators of Human D1 Dopamine Receptor: qHTS | D(1A) dopamine receptor (Homo sapiens), P21728 | HEK293 TREx D1 cells, calcium flux, dopamine EC20 potentiation | potentiation, % at 10 µM | 0.036% of 360,000 active | AID 504651, 2011; in the data active = potentiation above about 30%; also: 0% is about no effect
TRHR enhancer = qHTS for Small Molecule Agonists and Allosteric Enhancers of Human TRH Receptor: Primary Screen for Enhancers. AID 493056, 2011. TRHR cells, fluo-8 calcium fluorescence, EC20 TRH enhancement. Thyrotropin-releasing hormone receptor (Homo sapiens), P34981. enhancement, % at 2 µM. 0.66% of 360,000 active; in the data active = enhancement above about 30%; also: 0% is about no effect
Target sequence (P34981 whole entry, looked up): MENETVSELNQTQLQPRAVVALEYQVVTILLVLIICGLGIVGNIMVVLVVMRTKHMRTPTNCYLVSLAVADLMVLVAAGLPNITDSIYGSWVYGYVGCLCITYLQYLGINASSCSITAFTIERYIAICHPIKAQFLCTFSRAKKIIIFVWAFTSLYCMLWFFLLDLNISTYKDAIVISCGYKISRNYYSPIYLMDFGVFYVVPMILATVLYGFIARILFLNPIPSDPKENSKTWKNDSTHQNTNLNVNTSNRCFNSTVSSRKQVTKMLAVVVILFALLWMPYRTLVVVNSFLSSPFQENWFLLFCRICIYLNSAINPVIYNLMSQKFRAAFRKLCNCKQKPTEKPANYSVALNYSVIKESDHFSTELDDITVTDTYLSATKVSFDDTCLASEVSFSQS
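Enhancer read-out: after compound pinning and an initial kinetic agonist-mode read, an EC20 of TRH (10 nM final) was injected and fluo-8 calcium signal (Ex 480/Em 530) followed at 1 s/cycle for 100 cycles in TRHR-expressing cells.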
TRHR ag = qHTS for Small Molecule Agonists and Allosteric Enhancers of Human TRH Receptor: Primary Screen for Agonists. TRHR cells, calcium flux fluo-8, FDSS agonist mode. 0.18% of 360,000 active. AID 493084, 2011. Thyrotropin-releasing hormone receptor (Homo sapiens), P34981. activation, % at 2 µM; also: 0% is about no effect
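In this calcium-flux screen, cells bearing human TRHR are dye-loaded with fluo-8, baselined for 10 cycles, then exposed to library compounds; positive kinetic calcium responses during the agonist phase mark hits, with TRH as control.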
D1 antagonist = Antagonist of Human D 1 Dopamine Receptor: qHTS | D(1A) dopamine receptor (Homo sapiens), P21728 | HEK293 TREx D1 cells, calcium flux, dopamine EC80; active compounds read low | activity change, negative = inhibition, % at 10 µM | 3.2% of 360,000 active | AID 504652, 2011; in the data active = activity change below about -30%; also: % is scaled to controls: 0 for no effect and ±100 for the full control effect
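Using tetracycline-induced force-coupled D1 Hek293 cells and a calcium dye, signals were followed for 180 s after compound, then for 180 s after EC80 dopamine, to detect inhibitors.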
* marks the source's active call; other numbers are inactive results; . = no result shown; ! = not confirmed by another sample. Rule as the data show it, unless noted: active = activation above about 30%; inactive = the rest.

SMILES	D1 ag	D1 PAM	TRHR enhancer	TRHR ag	D1 antagonist
CCC1CCCCN1C(=S)Nc1ccc(OC(F)F)cc1 (stereo unspecified)	19	0	0	1	-43*
Cn1c(Cn2c(=O)sc3ccccc32)nnc1SCC(=O)NCc1ccco1	2	-2	1	0	-12
Cc1ccc2c(c1)C1(C(=O)N2)N2CCCC2C(C(=O)c2ccc3ccccc3c2)C12C(=O)Nc1ccccc12 (stereo unspecified)	0	-2	7	0	11
CN(Cc1cccs1)C(=O)C1CC(=O)N(Cc2ccccc2)C1 (stereo unspecified)	3	-6	8	0	-54*
CCCC1=NN2C(=N)/C(=C\c3cc(C)n(-c4cc(C)cc(C)c4)c3C)C(=O)N=C2S1	40*	-1	10	-3	-60*
CC(=O)Nc1cc[n+](C(C)C(=O)c2ccc(Cl)cc2)cc1 (stereo unspecified)	4	-9	-1	0	-3
CC(OC(=O)CN1C(=O)NC2(CCCC2)C1=O)C(=O)Nc1cccc(Cl)c1Cl (stereo unspecified)	1	-11	2	1	-51*
CC1=C(C(=O)Nc2ccccc2C)C(c2cccnc2)n2nc(SCc3ccccc3F)nc2N1 (stereo unspecified)	4	1	1	0	-2
O=C(Cn1nnc2sc(-c3ccccc3)cc2c1=O)Nc1cccc(C(F)(F)F)c1	-2	-2	5	2	-23
CCOc1ccc(C2CC(=O)NC(NC(=O)c3ccc(C)cc3)=N2)cc1 (stereo unspecified)	0	0	35*	-1	19
CCc1cccc(NC(=O)C(Cc2ccccc2)NS(=O)(=O)c2ccc3c(c2)oc(=O)n3C)c1 (stereo unspecified)	31*	-3	15	0	-11
O=[N+]([O-])c1ccc(N2CCN(C(=S)Nc3cccc(F)c3)CC2)cc1	12	-4	-3	1	-38*
CN(C)CCCNS(=O)(=O)c1cc(Cl)ccc1Cl	3	-7	4	1	18
Cc1cc(C(=O)NC2CC(C)(C)Cc3c2cnn3-c2cccc(F)c2)n(C)n1 (stereo unspecified)	1	1	-2	0	-9
COc1ccc(-c2cc(C(=O)Nc3c(C)nn(Cc4ccccc4Cl)c3C)no2)cc1OC	10	-15	3	0	-40*
Cc1sc2nc(SCC(=O)N3CCCCC3)[nH]c(=O)c2c1C	1	7	5	0	13
CCOC(=O)C(Cc1ccccc1)NS(=O)(=O)c1ccc(NC(C)=O)cc1 (stereo unspecified)	1	-4	-3	-1	-31*
CCC(C)OC(=O)/C(C#N)=C\c1ccc(-c2ccccc2Cl)o1 (stereo unspecified)	14	1	2	3	-2
O=C(CN1C(=O)NC2(CCCc3ccccc32)C1=O)NCC(F)(F)F (stereo unspecified)	2	-8	5	-1	-27
COc1cc(C(=S)N2CCOCC2)ccc1OC(=O)c1cc([N+](=O)[O-])c(C)c([N+](=O)[O-])c1	4	11	-4	0	0
O=C1c2[nH]nc(-c3ccccc3O)c2C(c2ccc(Cl)cc2)N1CCc1ccccc1 (stereo unspecified)	5	2	2	1	8
CCN(c1ccccc1)S(=O)(=O)c1cccc(C(=O)NCc2ccncc2)c1	5	-10	31*	0	7
CN=C(C)c1c(O)c2ccccc2oc1=O	2	-1	-5	0	3
O=C(O)CCCNC(=O)CCCn1nnc2ccccc2c1=O	0	-2	32*	1	5
COc1ccc(-c2cn3cccnc3n2)cc1NC(=O)COc1ccccc1	0	-3	13	-1	-2
SMILES	D1 ag	D1 PAM	TRHR enhancer	TRHR ag	D1 antagonist
Cc1ccc(C)c(NC(=O)CCC(=O)NNC(=O)COc2cc(C)ccc2C)c1	0	-7	6	-1	-38*
Cc1[nH]c2ccccc2c1/C=C/C(=O)c1ccccc1	41*	-3	0	8	-20
CCOc1ccc(S(=O)(=O)N(CCO)CCO)cc1-c1nc2c(C(C)(C)C)nn(C)c2c(=O)[nH]1	1	30*	4	0	-1
CCOc1ccc(N2CC(C(=O)N3CCCC3)CC2=O)cc1 (stereo unspecified)	0	-4	4	0	-83*
COCCNc1nc(-c2cc(C)n(CCc3ccc(OC)cc3)c2C)cs1	1	-3	-4	1	-7
CC1(c2ccc3c(c2)OCCO3)NC(=O)N(CC(=O)c2ccc[nH]2)C1=O (stereo unspecified)	7	.	4	0	8
O=C(C[n+]1cccc(CNC(=O)c2ccc(OC(F)F)cc2)c1)Nc1ccccc1Cl	1	-2	9	1	-32*
COc1ccccc1CNC(=O)CN1C(=O)CCc2cc(S(=O)(=O)N3CCCCC3)ccc21	-1	1	-7	-1	-56*
COc1ccc(NC(=O)CCC(=O)c2ccc(C(C)C)cc2)cc1	2	-5	4	1	-13
CCOc1ccc(NC(=O)C(Cc2ccccc2)NS(=O)(=O)c2ccc3c(c2)oc(=O)n3C)cc1 (stereo unspecified)	5	-1	5	1	-20
Nc1nc(-c2ccccc2)nn1C(=O)c1ccco1	3	-6	-4	0	-34*
O=C(CSc1nc2ccccc2[nH]1)Nc1ccc(F)cc1	2	.	-3	0	-6
COc1cccc(CNC(=O)c2ccc(-n3c(C)cc4c3CCC(C)C4)cc2)c1 (stereo unspecified)	-2	-1	13	0	-7
c1csc(-c2ccc3ccccc3n2)c1	1	1	2	0	6
CCSc1nnc(NC(=O)C2C3C=CC(C3)C2C(=O)O)s1 (stereo unspecified)	3	-10	6	1	-46*
NC(=O)c1ccc(NC(=O)CCCNC(=O)c2ccc(Cl)cc2)cc1	4	-5	9	-1	-3
Cn1nc(C(=O)NCc2ccccc2Cl)c2c1-c1ccccc1S(=O)(=O)C2	3	1	-2	-1	-31*!
CCOc1cccc(NC(=O)C2CC(=O)N(C)C(=Nc3ccc(F)cc3)S2)c1 (stereo unspecified)	8	1	-6	2	-9
